Where “and” joins values, the source holds several entries; their conditions need not be identical. Equal entries are not always repeated. Inconclusive results are not listed. The source holds several records for some structures; these can differ, active in one and inactive in another. Calls of active or inactive are those of the source. Calls follow the shape of the full dose curve. Numbered stars: 1 amine (or outer) side, 2 acyl side, 3 side chain; on linkers, the order of the positions; unused ones are H or OH. Bridge positions count the residues as written; N and C are the ends. Square brackets hold non-standard residues; d marks the D form. Peptide text beside a SMILES is read from it. I, II: the chains in the order shown. Actinocin(9to1) = Cc1c2oc3c(C)ccc(C(=O)[*:1])c3nc-2c(C(=O)[*:2])c(N)c1=O; NMeV = CN[C@H](C(=O)O)C(C)C; Sar = CNCC(=O)O
Tested on: not listed separately
Assay: Nuclear factor erythroid 2-related factor 2/antioxidant responsive element (Nrf2/ARE) small molecule agonists: luciferase reporter gene qHTS assay in human keratinocytes (AID 1919969); also: potency is read from the fitted curve at half-maximal effect
Conditions: KeratinoSens HaCaT ARE-luciferase, luminescence, 24 h; series mostly up to 92.4 µM; activity, positive = activation: at the top concentration
% is scaled to controls: 0 for no effect and ±100 for the full control effect.
Also: nearly all actives have a fitted effect of over 35% in size.

| Structure (SMILES) | activity, positive = activation | Potency |
| --- | --- | --- |
| Cc1cc(C)c(N=Nc2c(O)c(S(=O)(=O)O)cc3cc(S(=O)(=O)O)ccc23)cc1C | -2.39% [at 8.39 µM] (inactive) | – |
| CC(=O)Nc1c(I)cc(I)c(C(=O)O)c1I | -3.12% [at 42.5 µM] (inactive) | – |
| C=COCCOCCOCCOC=C | -7.57% (inactive) | – |
| O=C1OC(=O)c2ccc3c4c(ccc1c24)C(=O)OC3=O | -12% (inactive) | – |
| CC(=O)[O][Al][O]C(C)=O | 0.787% (inactive) | – |
| COc1ccc2cc(C=O)ccc2c1 | 4.21% [at 42.5 µM] (inactive) | – |
| Cc1occc1S | – | 68.6 µM (active) |
| CCCN1CCCC[C@H]1C(=O)Nc1c(C)cccc1C | -8.21% [at 42.5 µM] (inactive) | – |
| Cc1ccc(NC(=O)N(C)C)cc1NC(=O)N(C)C | -6.88% (inactive) | – |
| CCN(CC)CCN | 0.505% [at 42.5 µM] (inactive) | – |
| O=[N+]([O-])c1ccccc1Nc1ccccc1 | -0.57% (inactive) | – |
| NC(=O)c1ncn([C@@H]2O[C@H](CO)[C@@H](O)[C@H]2O)c1O | 7.52% [at 42.5 µM] (inactive) | – |
| O=C(O)[C@@H]1[C@H]2C[C@H]3c4[nH]c5ccccc5c4CCN3C[C@@H]2CC[C@@H]1O | 1.77% [at 42.5 µM] (inactive) | – |
| CC1(C)C(C=C(Cl)Cl)C1C(=O)OCc1cccc(Oc2ccccc2)c1 (stereo not drawn) | 4.82% (inactive) | – |
| CC[C@]1(O)C[C@@H]2CN(CCc3c([nH]c4ccccc34)[C@@](C(=O)OC)(c3cc4c(cc3OC)N(C)[C@H]3[C@@](O)(C(=O)OC)[C@H](OC(C)=O)[C@]5(CC)C=CCN6CC[C@]43[C@@H]65)C2)C1 | – | 211 nM (active) and 596 nM (active) |
| O=C(O)c1ccccc1OP(=O)(O)O | 12.7% [at 42.5 µM] (inactive) | – |
| CCCCN(CCO)CCO | -5.62% (inactive) | – |
| COC(OC)C(C)c1ccccc1 (stereo not drawn) | -5.26% (inactive) | – |
| Nc1cc(=O)[nH]c(N)n1 | 1.13% [at 42.5 µM] (inactive) | – |
| CCOC(OCC)OCC | -15.8% (inactive) | – |

| Structure (SMILES) | activity, positive = activation | Potency |
| --- | --- | --- |
| C=CCOC(=O)CCCCCC | 10.6% (inactive) | – |
| O=C(O)[C@@H](O)[C@H](O)[C@H](O)[C@@H](O)C(=O)O | -3.75% [at 42.5 µM] (inactive) | – |
| CCCCCCCCCC(C)=O | 0.858% (inactive) | – |
| OC/C=C/CO | 7.03% (inactive) | – |
| CCCCCCCCCCCCC(=O)O | -5.54% (inactive) | – |
| Cc1ccc(S(=O)(=O)NC(=O)NC2CCCC2)cc1 | 0.239% [at 42.5 µM] (inactive) | – |
| CCCC(=O)c1ccccc1 | -7.61% (inactive) | – |
| NC(=O)c1cccc([N+](=O)[O-])c1 | -3.84% (inactive) | – |
| COc1c2ccoc2cc2oc(=O)ccc12 | -7.05% (inactive) | – |
| CC(C)c1cccc(C(C)C)c1N | 6.42% (inactive) | – |
| CCCCCCCCC1CCC(=O)O1 (stereo not drawn) | 10.7% (inactive) | – |
| Cc1cccc(Cl)c1 | 12.1% (inactive) | – |
| CO[Si](C)(C)OC | -10.3% (inactive) | – |
| COCc1ccc(COC)cc1 | -8.58% (inactive) | – |
| c1c[nH]cn1 | -8.16% (inactive) | – |
| OC1(c2ccc(Cl)cc2)CCNCC1 | -4.92% [at 42.5 µM] (inactive) | – |
| Cc1c2oc3c(C)ccc(C(=O)N[C@@H]4C(=O)N[C@H](C(C)C)C(=O)N5CCC[C@H]5C(=O)N(C)CC(=O)N(C)[C@@H](C(C)C)C(=O)O[C@@H]4C)c3nc-2c(C(=O)N[C@@H]2C(=O)N[C@H](C(C)C)C(=O)N3CCC[C@H]3C(=O)N(C)CC(=O)N(C)[C@@H](C(C)C)C(=O)O[C@@H]2C)c(N)c1=O (I: T[dV]P[Sar][NMeV] / II: T[dV]P[Sar][NMeV]; ester I:1-I:C, II:1-II:C; linker I:N-II:N via Actinocin(9to1)) | – | inactive and 42.2 nM (active) |
| C1CCCCC1 | 1.58% (inactive) | – |
| Cc1ccc(C(C)c2ccc(C)c(C)c2)cc1C | 3.18% (inactive) | – |

Biological target: Gonadotropin-releasing hormone receptor (Homo sapiens) (UniProt P30968)
Assay: Human gonadotropin-releasing hormone receptor (GnRHR) small molecule agonists, calcium flux assay in GnRHR-HEK293 cells (AID 1920063)
Conditions: calcium flux fluorescence, agonist mode; series mostly up to 57.6 µM; activity change: at the top concentration
How it was run: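 GnRHR-HEK293, 1500 cells/well, 18 h 37 C/5% CO2; Ca dye 1 h 37 C; cpd pinned (DMSO), agonist mode; kinetic FL 480/540, 3 min, 1 s reads; 15 conc, n=3.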

Gonadotropin-releasing hormone receptor (Homo sapiens), sequence (P30968 whole entry, looked up): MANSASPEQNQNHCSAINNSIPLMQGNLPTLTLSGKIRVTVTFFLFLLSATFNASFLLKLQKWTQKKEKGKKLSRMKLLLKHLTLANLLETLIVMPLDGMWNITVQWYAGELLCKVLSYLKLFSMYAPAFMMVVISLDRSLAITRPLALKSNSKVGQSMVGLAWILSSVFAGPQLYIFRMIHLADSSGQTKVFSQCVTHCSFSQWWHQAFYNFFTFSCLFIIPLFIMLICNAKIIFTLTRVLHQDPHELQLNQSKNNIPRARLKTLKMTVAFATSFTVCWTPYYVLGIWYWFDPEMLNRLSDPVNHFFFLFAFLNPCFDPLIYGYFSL

| Structure (SMILES) | activity change | Potency |
| --- | --- | --- |
| Cc1cc(C)c(N=Nc2c(O)c(S(=O)(=O)O)cc3cc(S(=O)(=O)O)ccc23)cc1C | 0.758% [at 5.22 µM, stronger effect = higher value] (inactive) | – |
| CC(=O)Nc1c(I)cc(I)c(C(=O)O)c1I | -0.708% [at 26.4 µM, stronger effect = higher value] (inactive) | – |
| C=COCCOCCOCCOC=C | 1.18% (inactive) | – |
| O=C1OC(=O)c2ccc3c4c(ccc1c24)C(=O)OC3=O | -1.33% (inactive) | – |
| CC(=O)[O][Al][O]C(C)=O | 0.803% (inactive) | – |
| COc1ccc2cc(C=O)ccc2c1 | -1.57% [at 26.4 µM, stronger effect = higher value] (inactive) | – |
| Cc1occc1S | 0.335% (inactive) | – |
| CCCN1CCCC[C@H]1C(=O)Nc1c(C)cccc1C | 3.63% [at 26.4 µM, stronger effect = higher value] (inactive) | – |
| Cc1ccc(NC(=O)N(C)C)cc1NC(=O)N(C)C | -1.2% (inactive) | – |
| CCN(CC)CCN | -1.7% [at 26.4 µM, stronger effect = higher value] (inactive) | – |
| O=[N+]([O-])c1ccccc1Nc1ccccc1 | -1.6% (inactive) | – |
| NC(=O)c1ncn([C@@H]2O[C@H](CO)[C@@H](O)[C@H]2O)c1O | -0.264% [at 26.4 µM, stronger effect = higher value] (inactive) | – |
| O=C(O)[C@@H]1[C@H]2C[C@H]3c4[nH]c5ccccc5c4CCN3C[C@@H]2CC[C@@H]1O | 2.69% [at 26.4 µM, stronger effect = higher value] (inactive) | – |
| CC1(C)C(C=C(Cl)Cl)C1C(=O)OCc1cccc(Oc2ccccc2)c1 (stereo not drawn) | – | inactive |
| CC[C@]1(O)C[C@@H]2CN(CCc3c([nH]c4ccccc34)[C@@](C(=O)OC)(c3cc4c(cc3OC)N(C)[C@H]3[C@@](O)(C(=O)OC)[C@H](OC(C)=O)[C@]5(CC)C=CCN6CC[C@]43[C@@H]65)C2)C1 | – | inactive |
| O=C(O)c1ccccc1OP(=O)(O)O | -0.282% [at 26.4 µM, stronger effect = higher value] (inactive) | – |
| CCCCN(CCO)CCO | 0.99% (inactive) | – |
| COC(OC)C(C)c1ccccc1 (stereo not drawn) | -0.13% (inactive) | – |
| Nc1cc(=O)[nH]c(N)n1 | -0.991% [at 26.4 µM, stronger effect = higher value] (inactive) | – |
| CCOC(OCC)OCC | 0.278% (inactive) | – |

| Structure (SMILES) | activity change | Potency |
| --- | --- | --- |
| C=CCOC(=O)CCCCCC | 0.0335% (inactive) | – |
| O=C(O)[C@@H](O)[C@H](O)[C@H](O)[C@@H](O)C(=O)O | -0.817% [at 26.4 µM, stronger effect = higher value] (inactive) | – |
| CCCCCCCCCC(C)=O | 0.453% (inactive) | – |
| OC/C=C/CO | -0.733% (inactive) | – |
| CCCCCCCCCCCCC(=O)O | -1.19% (inactive) | – |
| Cc1ccc(S(=O)(=O)NC(=O)NC2CCCC2)cc1 | 0.0944% [at 26.4 µM, stronger effect = higher value] (inactive) | – |
| CCCC(=O)c1ccccc1 | -0.618% (inactive) | – |
| NC(=O)c1cccc([N+](=O)[O-])c1 | 0.386% (inactive) | – |
| COc1c2ccoc2cc2oc(=O)ccc12 | – | inactive |
| CC(C)c1cccc(C(C)C)c1N | -0.674% (inactive) | – |
| CCCCCCCCC1CCC(=O)O1 (stereo not drawn) | 1.56% (inactive) | – |
| Cc1cccc(Cl)c1 | -0.311% (inactive) | – |
| CO[Si](C)(C)OC | 0.207% (inactive) | – |
| COCc1ccc(COC)cc1 | -0.627% (inactive) | – |
| c1c[nH]cn1 | – | inactive |
| OC1(c2ccc(Cl)cc2)CCNCC1 | -0.767% [at 26.4 µM, stronger effect = higher value] (inactive) | – |
| Cc1c2oc3c(C)ccc(C(=O)N[C@@H]4C(=O)N[C@H](C(C)C)C(=O)N5CCC[C@H]5C(=O)N(C)CC(=O)N(C)[C@@H](C(C)C)C(=O)O[C@@H]4C)c3nc-2c(C(=O)N[C@@H]2C(=O)N[C@H](C(C)C)C(=O)N3CCC[C@H]3C(=O)N(C)CC(=O)N(C)[C@@H](C(C)C)C(=O)O[C@@H]2C)c(N)c1=O (I: T[dV]P[Sar][NMeV] / II: T[dV]P[Sar][NMeV]; ester I:1-I:C, II:1-II:C; linker I:N-II:N via Actinocin(9to1)) | – | inactive |
| C1CCCCC1 | -0.822% (inactive) | – |
| Cc1ccc(C(C)c2ccc(C)c(C)c2)cc1C | 0.483% (inactive) | – |
